# The whole screen tested about 310,000 compounds, of which about 14,000 (4.5%) showed an effect of 50% or more. The effect is printed as a negative number. This excerpt belongs to a sample that is enriched for strong results.
# Biological target: human ether-à-go-go-related gene (hERG) potassium channel (human, UniProt Q12809)
# Assay: primary screen, population patch clamp on CHO cells stably expressing hERG; higher = less effect of the substance
# 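Also: peak tail current of the secondary pulse compared with the same well before compound.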
# Sequence of human ether-à-go-go-related gene (hERG) potassium channel (Q12809 whole entry, looked up): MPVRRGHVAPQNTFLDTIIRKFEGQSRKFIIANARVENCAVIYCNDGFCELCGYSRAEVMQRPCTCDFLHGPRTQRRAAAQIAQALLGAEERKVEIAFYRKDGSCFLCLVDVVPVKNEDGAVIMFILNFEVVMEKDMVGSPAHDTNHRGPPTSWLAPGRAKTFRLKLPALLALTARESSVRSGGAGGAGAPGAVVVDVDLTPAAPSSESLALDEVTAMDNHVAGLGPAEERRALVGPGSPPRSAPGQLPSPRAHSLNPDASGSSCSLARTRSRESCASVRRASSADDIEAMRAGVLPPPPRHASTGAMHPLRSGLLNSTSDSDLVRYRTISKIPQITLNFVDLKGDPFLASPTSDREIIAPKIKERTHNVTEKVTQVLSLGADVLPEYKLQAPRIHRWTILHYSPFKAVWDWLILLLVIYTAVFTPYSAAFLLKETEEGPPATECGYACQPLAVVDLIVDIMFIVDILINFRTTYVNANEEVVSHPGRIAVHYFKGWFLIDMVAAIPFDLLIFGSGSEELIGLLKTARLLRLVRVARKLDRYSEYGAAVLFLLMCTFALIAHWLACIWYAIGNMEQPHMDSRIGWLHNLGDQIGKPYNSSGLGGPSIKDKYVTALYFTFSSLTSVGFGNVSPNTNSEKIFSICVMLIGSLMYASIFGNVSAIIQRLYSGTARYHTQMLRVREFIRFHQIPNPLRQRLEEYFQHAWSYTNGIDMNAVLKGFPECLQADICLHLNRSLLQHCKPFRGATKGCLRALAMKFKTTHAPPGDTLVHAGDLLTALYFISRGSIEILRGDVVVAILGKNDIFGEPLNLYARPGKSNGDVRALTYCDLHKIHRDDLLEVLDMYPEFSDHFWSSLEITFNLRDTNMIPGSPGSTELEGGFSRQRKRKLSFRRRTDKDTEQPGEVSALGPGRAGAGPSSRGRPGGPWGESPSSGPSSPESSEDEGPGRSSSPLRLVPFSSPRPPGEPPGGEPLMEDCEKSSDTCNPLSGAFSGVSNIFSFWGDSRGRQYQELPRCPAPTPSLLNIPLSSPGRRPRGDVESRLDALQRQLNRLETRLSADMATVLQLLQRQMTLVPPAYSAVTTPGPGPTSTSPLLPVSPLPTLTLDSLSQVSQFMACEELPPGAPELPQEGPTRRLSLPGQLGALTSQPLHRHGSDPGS
row,SMILES,"hERG current change (%, negative = inhibition) at 10uM"
1,CCc1noc(C)c1C(=O)Nc1ccc(S(=O)(=O)N2CCCCC2)cc1,-7.54%
2,Cc1ccc(C)c(N2CC(C(=O)O)CC2=O)c1 (stereo not drawn),-2.08%
3,CN(C)CCCNc1ccc(-c2nn(C)c(=O)c3ccccc23)cc1[N+](=O)[O-],-16%
4,COc1ccc(C(CNCC(=O)Nc2ccccc2F)N(C)C)cc1.O=C(O)C(=O)O (stereo not drawn),-35.1%
5,CC1Cc2ccccc2N1C(=O)CSc1nc2c(c(=O)n(C)c(=O)n2C)n1Cc1ccccc1 (stereo not drawn),-33.7%
6,COc1ccc(-n2c(CSc3nc(C)cc(C)n3)nnc2SCC(=O)Nc2nccs2)cc1,-13.2%
7,COc1cc(C(=O)N/N=C/c2coc3ccc(Cl)cc3c2=O)ccc1O,14.2%
8,CCOC(=O)/C(C#N)=C/Nc1ccccc1OC,0.538%
9,O=c1cc(/N=C/c2coc3c(ccc4ccccc43)c2=O)[nH]c(=S)[nH]1,11%
10,FC(F)(F)c1ccccc1NC(=S)NN=C1CCCCCC1,23.5%
11,COC(=O)Cn1c(C(=O)N2CCCC2)cc2c1C[C@H]1CN(C(=O)c3ccccc3)[C@@](Cc3ccc(F)cc3)(C(=O)OC)[C@@H]21,-67.4%
12,COc1ccc(/C=C2/CCc3ccccc3C2=O)cc1OC,-19.8%
13,CCc1cccc(C)c1NC(=S)NCC(c1cccnc1)N1CCOCC1 (stereo not drawn),-14.3%
14,Cc1cc(C)cc(NS(=O)(=O)c2ccc(NC(=O)C3CCCCC3C(=O)O)cc2)c1 (stereo not drawn),2.18%
15,Cn1c2ccccc2c(=O)c2c(=O)n(C3CCCCC3)c(-c3ccco3)nc21,-53.9%
16,COc1ccc(CNc2ncnc3cc(OC)c(OC)cc23)cc1,-3.69%
17,Cc1ccc(S(=O)(=O)N2CCCCC2)cc1C(=O)NCCc1ccccc1,11.2%
18,O=C(c1nc2ccccn2c1CN1CCC(Cc2ccccc2)CC1)N1CCCC1,-70.7%
19,COCCNC(=O)/C(C#N)=C/c1c(N2CCN(c3ccccc3)CC2)nc2ccccn2c1=O,-20.7%
20,COCCSc1ccccc1C(=O)Nc1ccncc1,16.4%
21,CC(C)C(=O)Nc1ccc([N+](=O)[O-])cc1Br,-5.22%
22,Cn1c(=O)c2c(nc(OCc3cccnc3)n2Cc2c(F)cccc2Cl)n(C)c1=O,1.03%
23,O=CN1CCN(C(=O)CN2C(=O)c3ccccc3C2=O)CC1,10.5%

row,SMILES,"hERG current change (%, negative = inhibition) at 10uM"
1,CC1CN(CC(=O)NN=C(c2ccccc2)c2ccccc2)CC(C)O1 (stereo not drawn),12.8%
2,COc1ccc(-c2[nH]ncc2/C=N\NC(=O)c2ccc(C(C)(C)C)cc2)cc1OC,-9.5%
3,O=C1CC(c2ccccc2)CC(O)=C1C=NCCN1CCN(C(=O)Nc2ccccc2)CC1 (stereo not drawn),-64.4%
4,COc1cc(C(=O)NCCCN2CCCC2=O)cc(OC)c1OC,-2.96%
5,c1coc(CSc2ncnc3c2oc2ccccc23)c1,13.9%
6,O=C(COC(=O)C12CC3CC(CC(C3)C1)C2)Nc1ccc([N+](=O)[O-])cc1Br,8.64%
7,CN(C)c1ccc(C(CNS(=O)(=O)c2ccc([N+](=O)[O-])cc2)N2CCOCC2)cc1 (stereo not drawn),-25.9%
8,COc1ccc2[nH]cc(CCNS(=O)(=O)c3ccccc3)c2c1,11.7%
9,COc1ccc(-n2c(NCCN(C)C)nc3sc4c(c3c2=O)CCCCC4)cc1,-72.7%
10,Cc1ccc(C(=O)CSc2nnnn2C(C)C)c(C)c1,-3.38%
11,COc1ccc2nc(NC(=O)C3CCN(S(=O)(=O)c4cccc5nsnc45)CC3)sc2c1,0.473%
12,CC(=O)c1ccc(-n2c(CCC(=O)O)ccc2-c2cccs2)cc1,-0.766%
13,O=C(COC(=O)Cc1ccc(F)cc1)NC1CCCC1,4.84%
14,Cn1c(O)c(C(=Nc2ccccc2)SCc2ccccc2Cl)c(=O)n(C)c1=O,21.5%
15,COc1ccc(N2CCN(CCNC(=O)CCN3C(=O)COc4ccccc43)CC2)cc1,-47%
16,Cc1cccc(C(=O)O/N=C(\N)Cc2ccc([N+](=O)[O-])cc2)c1,-64.3%
17,COc1ccc(N2CCN(c3nc4ccccc4nc3NS(=O)(=O)c3ccccc3)CC2)cc1,1.21%
18,COCCn1cnnc1SCC(=O)Nc1cccc(S(=O)(=O)N2CCCCCC2)c1,-60.3%
19,Cl.c1ccc(CN2CCOCC2)cc1,22%
20,Cc1cccn2c(=O)c3cc(C(=O)NC4CCCC4)c(=N)n(CCc4ccccc4)c3nc12,-74.5%
21,COc1cc(C(=O)N(CCc2ccccc2)C2CC3CCC(C2)N3C)cc(OC)c1OC.Cl.O (stereo not drawn),-38.3%
22,COc1cc2[nH]c(=O)n(Cc3ccc(C(=O)N4CCC(N5CCCCC5)CC4)cc3)c(=O)c2cc1OC,12.3%

# Reference: article PMC4336329 (PLoS ONE, 2015)
